This is part of a sample that, as a whole, favours compounds with a hit. Of some 83,000 tested, about 20% had one in any assay.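 For each line, cells grew in 96-well plates with the test compound present at a single concentration for 48 hours.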 Values without a mark were called inactive. Calls of active or inactive are those of the source. How the source made its calls: active means growth percent below 10; inactive means the rest.
Assays:
Assay in all cases: NCI-60 one-dose screen, 48 h (100 = growth as untreated, 0 = no growth, -100 = all killed)
Details in all cases: 10 µM unless noted
NCI-H23 lung = system: NCI-H23 lung
NCI-H226 lung = system: NCI-H226 lung
NCI-H322M lung = system: NCI-H322M lung
HOP-62 NSCLC = system: HOP-62 NSCLC
NCI-H460 lung = system: NCI-H460 lung
HOP-92 NSCLC = system: HOP-92 NSCLC
NCI-H522 lung = system: NCI-H522 lung
A549/ATCC NSCLC = system: A549/ATCC NSCLC
786-0 renal = system: 786-0 renal
COLO 205 colon = system: COLO 205 colon
DU-145 prostate = system: DU-145 prostate
K-562 leukemia = system: K-562 leukemia
MALME-3M melanoma = system: MALME-3M melanoma
MDA-MB-231 breast = system: MDA-MB-231 breast
RXF 393 renal = system: RXF 393 renal
SF-268 CNS = system: SF-268 CNS
SF-295 CNS = system: SF-295 CNS
SF-539 CNS = system: SF-539 CNS
UACC-257 melanoma = system: UACC-257 melanoma
M14 melanoma = system: M14 melanoma

| SMILES | growth (NCI-H23 lung) | growth (NCI-H226 lung) | growth (NCI-H322M lung) | growth (HOP-62 NSCLC) | growth (NCI-H460 lung) | growth (HOP-92 NSCLC) | growth (NCI-H522 lung) | growth (A549/ATCC NSCLC) | growth (786-0 renal) | growth (COLO 205 colon) | growth (DU-145 prostate) | growth (K-562 leukemia) | growth (MALME-3M melanoma) | growth (MDA-MB-231 breast) | growth (RXF 393 renal) | growth (SF-268 CNS) | growth (SF-295 CNS) | growth (SF-539 CNS) | growth (UACC-257 melanoma) | growth (M14 melanoma) |
| --- | --- | --- | --- | --- | --- | --- | --- | --- | --- | --- | --- | --- | --- | --- | --- | --- | --- | --- | --- | --- |
| O=[N+]([O-])c1ccc(Cl)c(-c2cc(CCCCO)on2)c1 | 101% | 93.5% | 96.3% | 106% | 109% | 94.2% | 93.8% | 92.9% | 98.6% | 131% | 111% | 102% | 102% | 103% | 99.2% | 99.3% | 111% | 96.7% | 117% | 110% |
| COc1ccn2c(C(C)=O)cc(C(=O)c3ccc4c(c3)Sc3ccccc3N4)c2c1 | 28.3% | 26% | 42.8% | 20.2% | 4.07% (active) | 31.2% | -21.5% (active) | 10.5% | 10.7% | -41% (active) | -18.3% (active) | 7.02% (active) | 85.9% | -17.2% (active) | 51.9% | 22.2% | 13.9% | -11.8% (active) | 52% | 9.58% (active) |
| CCOC(=O)C1=C(N)Oc2c(sc3c(C)cccc23)C1c1ccc(F)cc1 (stereo not given) | 20.1% | 9.65% (active) | 51.5% | 36.2% | 4.3% (active) | 91.7% | 11.8% | 20.1% | 33.4% | -1.13% (active) | 12.1% | 4.54% (active) | 52.7% | 27.8% | -7.13% (active) | 38.2% | 0.881% (active) | -1.53% (active) | 59.2% | 10.6% |
| Cc1cccc(OCC(O)CN2CCN(c3ccc(Cl)cc3)CC2)c1 (stereo not given) | 95.2% | 112% | 125% | 118% | 108% | 80% | 109% | 98.5% | 96.5% | 96.7% | 113% | 96.9% | 153% | 98.7% | 118% | 99.4% | 94.5% | 104% | 108% | 94.7% |
| CCCCCCNC(=O)Oc1ccc(/C(=C(\C)c2ccc(Cl)cc2)c2ccc(OCCN(CC)CC)cc2)cc1 | 67.1% | 101% | 85.7% | 77.8% | 26.4% | 58.3% | 86.4% | 58.4% | 41.2% | 4.94% (active) | 73.5% | 2.67% (active) | 49.3% | 65% | 49.7% | 62% | 84.9% | 72.3% | 6.29% (active) | -4.87% (active) |
| O=C(N/N=C/[C@@H](O)[C@H](O)[C@H](O)CO)c1ccc(NC(=O)c2cccnc2)cc1 | 107% | 99.9% | 104% | 102% | 108% | 103% | 99.3% | 101% | 106% | 107% | 112% | 103% | 110% | 102% | 109% | 98.5% | 101% | 103% | 100% | 106% |
| CC1Cc2ccccc2N1NC(=O)c1ccc(Cl)c(S(N)(=O)=O)c1 (stereo not given) | 96.8% | 97.8% | 95.2% | 95.8% | 111% | 44.9% | 88% | 107% | 96.6% | 108% | 108% | 103% | 94.2% | 104% | 108% | 106% | 101% | 105% | 102% | 98.2% |
| COc1ccc(/C=N/Nc2cc(=O)[nH]c3ccc(Cl)cc23)cc1 | 20.2% | 80.4% | 66.3% | 71.9% | 23.9% | 70.8% | -42.7% (active) | 40.2% | 62.1% | 83.3% | 64.7% | 20.9% | 46% | 71.3% | 85.6% | 58.9% | 72.6% | 97.2% | 81.7% | 54.8% |
| CC(C)C(=O)Nc1ccc(-c2nc(-c3cccc(OCCN4CCOCC4)c3)c(-c3ccnc(Br)c3)[nH]2)cc1 | 55.6% | 76.4% | 67.8% | 55.2% | 63.6% | 61.3% | 68.7% | 63% | -19.3% (active) | 43.3% | 71.5% | 2.82% (active) | 33.6% | 57.6% | -35.3% (active) | 60.3% | -57.7% (active) | 24.3% | 56.6% | 59.7% |
| COc1cc(C2CC(c3ccc(SC)cc3)=NN2C(C)=O)cc(OC)c1OC (stereo not given) | 70.5% | 85.3% | 91% | 80.1% | 48.6% | 83.7% | 35.2% | 58% | 84.6% | 64.6% | 91% | 31.1% | 59.6% | 85.3% | 77.7% | 77.2% | 44.1% | 78.1% | 79.4% | 44.3% |
| Nc1cc2c(cc1Br)-c1cc(Cl)ccc1C2=O | 97.1% | 81.1% | 102% | 99.1% | 100% | 87.6% | 96.1% | 96.7% | 98.6% | 87.3% | 107% | 93.2% | 107% | 79.8% | 101% | 90.6% | 106% | 99.2% | 103% | 105% |
| Cc1cc2[nH]c(=O)c3c4ncccc4cn3c2cc1C | 70% | 51.8% | 29.9% | 59% | -33.9% (active) | 83.3% | -23.7% (active) | 49.8% | 7.03% (active) | 14.8% | 35.6% | 3.34% (active) | 70.1% | 28.8% | 18.1% | 41.7% | -14.7% (active) | 26.7% | 108% | 67.3% |
| CCOC(=O)/C(C#N)=C\Nc1ccc2ncnc(Nc3ccc(Cl)cc3Cl)c2c1 | 99.5% | 99.8% | 75.6% | 101% | 84.8% | 56.5% | 95.8% | 72.1% | 82.6% | 108% | 55.9% | 59.7% | 140% | 85.2% | 77% | 73% | 82.2% | 92.7% | 97.2% | 106% |
| COc1ccc(-c2cc3c4c(nc5ccccc5c4c2)CC(c2cc(OC)c(OC)c(OC)c2)O3)cc1 (stereo not given) | 54.2% | -12.5% (active) | 54.2% | 34.7% | 12.8% | -7.6% (active) | 55.6% | 64.7% | -56.1% (active) | 67.5% | 35.4% | 40.9% | 20.8% | 19.6% | -0.548% (active) | 44.4% | 42% | -16% (active) | 46.3% | 57.5% |
| CN(C)c1ccc2nc3ccc(=[N+](C)C)c([N+](=O)[O-])c-3sc2c1 | 9.52% (active) | 73.2% | 42.2% | 64.2% | 25.3% | 38.7% | 16.3% | 26.3% | 31.9% | 20.3% | 54% | 23.8% | 9.75% (active) | 2.84% (active) | 79.7% | 33.4% | -1.42% (active) | 36.6% | 12.8% | 9.93% (active) |
| Cc1ccc(-c2nc(N3CCN(C(=O)c4ccc(OC(F)(F)F)cc4)CC3)c3ccccc3n2)cc1 | 94.9% | 83.6% | 93% | 99.3% | 92.8% | 103% | 82% | 71.6% | 81.7% | 91.1% | 90.8% | 70% | 104% | 84.3% | 88.5% | 71.9% | 93.9% | 98.2% | 99.3% | 94.9% |

From PubChem BioAssay (NCI)
